Test results reported in PubChem BioAssay AID720706 (Broad Institute, 2013).
Where “and” joins values, the source holds several entries; their conditions need not be identical. Equal values may be shown once. Screen size: about 350,000 compounds; about 5,500 (1.6%) were called active.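 How the source made its calls: active means significant combined selectivity score with lowered wild-type GFP, culture density cut under 30%, mutant RFP and density less affected; inactive means any of these conditions unmet.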 The list comes from a sample in which actives are over-represented; it also holds similar structures and randomly drawn compounds.

assay: GFP drop in mixed WT/humanized-ribosome E. coli culture – GFP/RFP fluorescence, OD600, single point, bacterial rRNA inhibitor project, primary screen (AID 720706); conditions: E. coli WT GFP vs humanized-ribosome RFP mutants, 24 h; GFP signal change (wild-type ribosome): stronger effect = lower value, DMSO median 0, no signal -100; OD600 change: measured here: OD600 growth, DMSO median 0, no signal -100; RFP signal change: measured here: RFP humanized mutant strains, DMSO median 0, no signal -100, concentration not given here

| SMILES | GFP signal change (wild-type ribosome) | OD600 change | RFP signal change |
| --- | --- | --- | --- |
| N#C[C@@H]1[C@H](c2ccc(-c3cccnc3)cc2)[C@H](CO)N1C(=O)C1CC1 | 1.69% (inactive) | -1.23% | 1.92% |
| CN1CCN(c2nc(Nc3ccc(O)cc3)nc3ccccc23)CC1 | -21.6% (active) | 2.64% | 1.85% |
| O=S(=O)(NCCc1ccc(F)cc1)c1cccc2cccnc12 | -26.1% (inactive) | -23% | -1.09% |
| C[C@@H](NC(=O)C[C@@H]1CC[C@H](NC(=O)Cc2ccccn2)[C@H](CO)O1)c1ccccc1 | 1.1% (inactive) | -1.33% | 0.264% |
| CC(C)CNS(=O)(=O)c1ccc(CCC(=O)NCc2ccc(Cl)cc2)cc1 | 10.8% (inactive) | 11.2% | -2.51% |
| CCCNC(=O)c1cc2c(c(-c3cccc(-c4ccc(C#N)cc4)c3)n1)[C@@H](CCO)N(C(=O)CC)C2 | -28.9% (active) | -16.6% | 9.41% |
| O=C(/C=C/c1ccc(Cl)c([N+](=O)[O-])c1)c1ccc(O)cc1 | -26.1% (active) | -2.69% | 9.14% |
| CCc1ccc(C2=CC(=O)CC(C)(C)C2=O)cc1 | 9.3% (inactive) | 6.63% | 1.11% |
| C[C@@H]1CCCCO[C@@H](CN(C)S(=O)(=O)c2cccs2)[C@H](C)CN([C@H](C)CO)C(=O)c2cc(NC(=O)CCCN(C)C)ccc2O1 | 0.863% (inactive) | 4.81% | -0.962% |
| CO[C@@H]1CN(C)C(=O)c2cc(NC(=O)C3CCCCC3)ccc2OC[C@@H](C)N(C(=O)Nc2ccc(C(F)(F)F)cc2)C[C@H]1C | -0.109% (inactive) and 1.77% (inactive) | 2.19% and -2.79% | 2.17% and 2.36% |
| O=C(Nc1cccc(-n2cnnn2)c1)c1cccnc1 | 1.1% (inactive) | 2.52% | 0.952% |
| C=C(C)COc1ccc(-c2ncncc2-c2ccc(OC)cc2)c(O)c1 | -11.6% (inactive) | -10.7% | -1.31% |
| COc1ccccc1N1CCN(/N=C/c2ccc(O)cc2O)CC1 | 2.04% (inactive) | 0.96% | -2.29% |
| Cc1c(C(=O)NCC(c2ccco2)N2CCCC2)oc2ccc(Cl)cc12 (stereo not given) | -0.887% (inactive) | -24.2% | 6.54% |
| Cc1ccc(-c2cnc3c(c2)C(=O)N([C@H](C)CO)C[C@H](C)[C@@H](CN(C)S(C)(=O)=O)O3)cc1 | 2.09% (inactive) | 1.04% | 1.43% |
| CN(c1ccccc1)S(=O)(=O)c1ccc(C(=O)NCCc2ccccc2)cc1 | -12.7% (inactive) | -28.7% | -1.12% |
| O=C(C[C@H]1CC[C@@H](NC(=O)Cc2ccccn2)[C@H](CO)O1)NCCc1ccccc1 | -0.355% (inactive) | -12% | -1.51% |
| Cc1ccc(O)c(NC(=S)NC(=O)COc2ccc(Br)cc2)c1 | -23.6% (active) | -13.5% | 6.14% |
| Cc1noc(C)c1S(=O)(=O)Nc1ccc2c(c1)C(=O)N([C@@H](C)CO)C[C@@H](C)[C@H](CN(C)C(=O)NC(C)C)OCCCC[C@@H](C)O2 | 4.36% (inactive) | 7.55% | -2.26% |
| CSc1ccccc1OCc1cc(C(=O)N(C)CCc2c(C)n[nH]c2C)no1 | -27.9% (inactive) | -25.7% | -4.44% |

| SMILES | GFP signal change (wild-type ribosome) | OD600 change | RFP signal change |
| --- | --- | --- | --- |
| O=C(NNC(=O)C1C2CCC(C2)C1C(=O)O)c1ccc(Cl)cc1 (stereo not given) | 1.61% (inactive) | 3.63% | -0.52% |
| CC[C@H]1CC=CC[C@@H](C)Oc2ccccc2C(=O)N(C)[C@H](Cc2ccccc2)C(=O)N1 (mixture of isomers) | -6.4% (inactive) | -38% | -3.29% |
| N#CC1=C(N)Oc2n[nH]c(CSc3ccccc3)c2C12C(=O)Nc1ccccc12 (stereo not given) | -4.64% (inactive) | -0.706% | 2.2% |
| COc1ccc(NC(=O)N2C[C@H](O)COC[C@@H]3O[C@@H](CC(=O)NCc4ccccc4OC)CC[C@H]32)cc1 | -1.91% (inactive) | -2.52% | -1.31% |
| COc1ccc(NCCc2ccccn2)cc1 | 12.7% (inactive) | 10.1% | 9.18% |
| Oc1ccc(/C=N/N(Cc2ccccc2)c2ccccc2)cc1 | -13.9% (inactive) | -1.62% | 0.2% |
| CCCNC(=O)N1CC(=O)N2[C@@H](CO)[C@H](c3ccc(-c4ccc(C)cc4)cc3)[C@@H]2C1 | 2.33% (inactive) | 1.16% | -7.67% |
| C[C@@H]1CN([C@H](C)CO)S(=O)(=O)c2ccc(C#CC(C)(C)O)cc2O[C@@H]1CN(C)Cc1ccccc1 | 1.3% (inactive) | -3.23% | -1.75% |
| Oc1c(Br)cc(/C=N/NC(=S)NCC2CCCO2)cc1Br (stereo not given) | -32.6% (active) | -2.28% | 0.247% |
| COc1ccc2c3c([nH]c2c1)[C@@H](CO)N(Cc1ccccc1OC)CC31CCN(C)CC1 | -0.945% (inactive) | 0.435% | 0.881% |
| O=S(=O)(Nc1ccc(OC(F)(F)F)cc1)c1cccc2nonc12 | -39% (active) | -15.7% | -10.9% |
| O=C(NCc1nnc(SCC(=O)N2CCCCCC2)o1)c1ccc(F)cc1 | 3.73% (inactive) | 9.68% | 2.77% |
| C=C1CCC(N(O)c2cc(C)on2)C(=C)CCC2C1CC2(C)C (stereo not given) | -20.5% (active) | -3.66% | 1.7% |
| O=C(NCCc1ccccc1)c1c[nH]c2ccc(F)cc2c1=O | -31.8% (active) | -19.6% | -3.4% |
| O=[N+]([O-])c1ccc(N2CCN(c3ccc(O)cc3)CC2)c(Cl)c1 | -7.92% (inactive) | 0.78% | 1.58% |
| C[C@@H]1CN([C@H](C)CO)C(=O)c2cc(NC(=O)Cn3cnnn3)ccc2O[C@@H]1CN(C)Cc1ccc(C(F)(F)F)cc1 | -1.05% (inactive) | -5.5% | -0.189% |
| C[C@@H]1CN([C@@H](C)CO)C(=O)CCCn2nncc2CO[C@H]1CN(C)Cc1ccc(C(F)(F)F)cc1 | -3.59% (inactive) and 7.37% (inactive) | -1.83% and 9.18% | 2.44% and -0.538% |
| Cc1ccc(C(=O)Nc2ccccc2-c2ccccc2)cc1S(=O)(=O)Nc1ccccc1 | -14.3% (inactive) | -30.9% | -8.24% |
| CC(C)NC(=O)N(C)C[C@H]1Oc2cc(-c3cncnc3)ccc2S(=O)(=O)N([C@@H](C)CO)C[C@H]1C | 3.27% (inactive) | 3.02% | -2.21% |
| CN(C)CCn1c(=S)[nH]c2ccc(Cl)cc2c1=O | 5.19% (inactive) | 0.375% | 2.03% |
